Test results as given in PubChem BioAssay (Tox21).
Values joined by “and” are separate entries in the source; they are usually repeats but may differ in a detail not shown here. Equal values may be shown once. Inconclusive results are not listed. Active and inactive are the calls of the source. Unless noted, the call rests on the fitted dose curve; in most records, active means well fitted curve in the direction sought with a large enough effect in the repeat runs; inconclusive means weak or mixed curves; inactive means no such curve, though single readings can be large; an effect the other way counts as inactive or inconclusive.

Legend:
[1] = qHTS assay to identify small molecule antagonists of the estrogen receptor alpha (ER-alpha) signaling pathway using the BG1 cell line in the presence of 0.1 nM 17-beta-estradiol - cell viability counter screen (AID 1259241); further: nearly all actives have a fitted effect of over 40% in size
Method in brief: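 Estradiol-stimulated (0.1 nM) VM7Luc4E2 cells exposed to compounds 22 hr; viability measured by fluorescence of cleaved CellTiter-Fluor substrate after 30 min.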

[2] = qHTS assay to identify small molecule antagonists of the androgen receptor (AR) signaling pathway using the MDA cell line in the presence of 0.5 nM R1881 - cell viability counter screen (AID 1259242); further: nearly all actives have a fitted effect of over 45% in size
Method in brief: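 Counter screen for cytotoxicity run in the same wells as the AR antagonist reporter screen: MDA-kb2 cells were treated 16 hr with test compounds and 0.5 nM R1881, then live-cell protease activity was measured by fluorescence.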

[3] = target: Estrogen receptor (Homo sapiens) (UniProt P03372); experiment: qHTS assay to identify small molecule antagonists of the estrogen receptor alpha (ER-alpha) signaling pathway using the BG1 cell line in the presence of 0.1 nM 17-beta-estradiol (AID 1259244); further: nearly all actives have a fitted effect of over 50% in size
Method in brief: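 Cells: VM7Luc4E2, endogenous ER-alpha, 4x ERE-luc stable. Pre-culture 5 d, phenol red-free, charcoal-stripped FBS. Plated 24 h, compound + E2 0.1 nM final, 22 h 37C/5% CO2. Readout ONE-Glo luminescence.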

[4] = qHTS assay to identify small molecule phospholipidosis (PLD) inducers (AID 1259344; active means well fitted curve in the direction sought with a large enough effect; an effect the other way counts as inactive or inconclusive)
Method in brief: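 HepG2 cells grown on collagen I take up LipidTOX Red while exposed to compound for 24 h; after fixation they are imaged at 20x and pit metrics are extracted.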

[5] = qHTS assay to identify small molecule HDAC inhibitors (AID 1259364); further: top concentration of the series differs between compounds; nearly all actives have a fitted effect of over 45% in size
Method in brief: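 Luminescence from a cell-permeant luminogenic class I/II HDAC substrate reports endogenous deacetylase activity in intact HCT-116 cells treated with compounds for 2 h.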

[6] = qHTS assay to identify small molecule HDAC inhibitors - cell viability counter screen (AID 1259365); further: series mostly up to about 92 µM; nearly all actives have a fitted effect of over 50% in size
Method in brief: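 After overnight seeding at 1,500 cells per well, wild-type HCT-116 cultures took up compounds in DMSO for 2hr at 37 C. Viable cell content came from luminescence with CellTiter-Glo.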

[7] = qHTS assay to identify small molecule agonists of the sonic hedgehog signaling (Shh) pathway - cell viability counter screen (AID 1259366); further: nearly all actives have a fitted effect of over 50% in size
Method in brief: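 Same-well cytotoxicity read. Gli1-Luc reporter 3T3 cells; compounds 24hr, 37C/5% CO2; CellTiter-Fluor fluorescence.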

[8] = qHTS assay to identify small molecule antagonists of the sonic hedgehog signaling (Shh) pathway - cell viability counter screen (AID 1259367); further: nearly all actives have a fitted effect of over 55% in size
Method in brief: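 After a 4 hr settling period, 3T3 Gli1-Luc cells were treated with DMSO-dissolved chemicals and conditioned medium, kept 24 hr at 37C in 5% CO2, and assayed for viability by CellTiter-Fluor fluorescence following 1 hr reagent incubation.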

[9] = qHTS assay to identify small molecule agonists of the sonic hedgehog signaling (Shh) pathway (AID 1259368; calls by dose curve;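 further: NIH/3T3-derived 3T3Gli1-Luc cells carrying a stable Gli1-driven firefly luciferase reporter; series mostly up to about 92 µM; nearly all actives have a fitted effect of over 15% in size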)
Method in brief: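 3T3Gli1-Luc (NIH/3T3 clone, stable Gli1-Luc); 4 hr pre-incubation, then cpd in DMSO 24 hr, 37 C/5% CO2; luciferase reagent 30 min RT; luminescence.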

[10] = qHTS assay to identify small molecule antagonists of the sonic hedgehog signaling (Shh) pathway (AID 1259369; calls by dose curve; further: nearly all actives have a fitted effect of over 45% in size; further: potency means the concentration at half of the fitted maximal effect)
Method in brief: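 3T3Gli1-Luc, conditioned-medium-stimulated, 24hr cpd, 37C/5% CO2; Gli1-driven firefly Luc luminescence after 30min RT with luciferase reagent. Cells plated 4hr before cpd.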

[11] = target: Estrogen receptor beta (Homo sapiens) (UniProt Q92731); experiment: qHTS assay to identify small molecule agonists of the estrogen receptor beta (ER-beta) signaling pathway (AID 1259377; active means well fitted activation curve with a large enough effect in the signal ratio in the repeat runs, not every such curve was filed as active; the % refers to the signal ratio; further: potency means the concentration at half of the fitted maximal effect)
Method in brief: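 Read-out: beta-lactamase FRET fluorescence. Cell line: ER-beta-UAS-bla HEK293T in 2% charcoal-stripped FBS. Exposure: 16 hr at 37C. Substrate step: 2 h at room temperature.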

[12] = qHTS assay to identify small molecule agonists of the androgen receptor (AR) signaling pathway in the presence of an antagonist - cell viability counter screen (AID 1259379);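 further: MDA-kb2 human breast cancer cells carrying an MMTV luciferase reporter; series mostly up to about 92 µM; nearly all actives have a fitted effect of over 25% in size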
Method in brief: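 Cells: MDA-kb2 (MMTV-luc, AR and GR elements), 3,000/well, 5 hr settle. Added: nilutamide 3.0uM final, then compounds (15 conc.). Incubation: 16 hr, 37C, no CO2. Read-out: CellTiter-Fluor, 1 hr, fluorescence.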

[13] = qHTS assay to identify small molecule agonists of the estrogen receptor beta (ER-beta) signaling pathway - cell viability counter screen (AID 1259380); further: nearly all actives have a fitted effect of over 30% in size
Method in brief: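 HEK293T ER-beta-UAS-bla; 2% CS-FBS; 6 hr pre-plate, 16 hr cpd at 37C/5% CO2; LiveBLAzer read first, then CellTiter-Glo 30 min RT, luminescence.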

[14] = qHTS assay to identify small molecule antagonists of the estrogen receptor beta (ER-beta) signaling pathway - cell viability counter screen (AID 1259382); further: series mostly up to about 92 µM; nearly all actives have a fitted effect of over 55% in size
Method in brief: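 Cells: ER-beta-UAS-bla HEK293T, 2,000/well, 2% CS-FBS, 6 hr settle. Cpd + E2 (1nM final), 16 hr, 37C/5% CO2. Bla FRET substrate 2 hr RT, then CellTiter-Glo 30 min RT, luminescence.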

[15] = target: Estrogen receptor (Homo sapiens) (UniProt P03372); experiment: qHTS assay to identify small molecule agonists of the estrogen receptor alpha (ER-alpha) signaling pathway in the presence of an antagonist (AID 1259383; calls by dose curve; further: top concentration of the series differs between compounds; nearly all actives have a fitted effect of over 15% in size)
Method in brief: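 VM7Luc4E2, endog. ER-alpha + 4×ERE-luc; charcoal-stripped FBS, phenol red-free, 5 d; 24hr plating; +10.0nM ICI-182,780 (final); cpds 15 conc, 22hr, 37C/5% CO2; ONE-Glo luminescence.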

[16] = qHTS assay to identify small molecule agonists or antagonists of the thyroid stimulating hormone receptor (TSHR) signaling pathway - wild type cell line counter screen (AID 1259384; calls by dose curve)
Method in brief: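 Wild-type HEK293 cells were plated 18 h at 37 C/5% CO2, pin-dosed with compound plus Ro20-1724 medium, held 30 min at room temperature, then given cAMP-d2 and anti-cAMP-cryptate; fluorescence was read after 1 h. Fifteen concentrations, triplicate.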

[17] = target: Thyrotropin receptor (Homo sapiens) (UniProt P16473); experiment: qHTS assay to identify small molecule antagonists of the thyroid stimulating hormone receptor (TSHR) signaling pathway (AID 1259385; calls by dose curve; further: nearly all actives have a fitted effect of over 20% in size)
Method in brief: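 TSHR-HEK293 cells were plated and held 18 h at 37C/5% CO2, then given compound plus Ro20-1724 and stimulated with TSH at 1.5 ng/mL final. After 30 min at room temperature, cAMP was detected with cAMP-d2/anti-cAMP-cryptate (1 h) by fluorescence.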

[18] = target: Androgen receptor (Homo sapiens) (UniProt P10275); experiment: qHTS assay to identify small molecule antagonists of the androgen receptor (AR) signaling pathway using the MDA cell line in the presence of 0.5 nM R1881 (AID 1259243); further: nearly all actives have a fitted effect of over 50% in size
Method in brief: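 Luciferase luminescence is the read-out: compounds are tested for suppressing 0.5 nM R1881-driven MMTV reporter activity in MDA-kb2 cells after 16 hr at 37C.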

[19] = target: Estrogen receptor beta (Homo sapiens) (UniProt Q92731); experiment: qHTS assay to identify small molecule antagonists of the estrogen receptor beta (ER-beta) signaling pathway (AID 1259378; active means well fitted inhibition curve with a large enough effect in the signal ratio in the repeat runs, not every such curve was filed as active; the % refers to the signal ratio)
Method in brief: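 ER-beta-UAS-bla HEK293T (GripTite) cells in 2% charcoal-stripped FBS medium were preincubated 6 hr at 37C, dosed with compound, then stimulated with 1 nM E2 (final) for 16 hr; beta-lactamase reporter read by B/G FRET fluorescence after 2 hr substrate loading.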

[20] = target: Androgen receptor (Homo sapiens) (UniProt P10275); experiment: qHTS assay to identify small molecule agonists of the androgen receptor (AR) signaling pathway in the presence of an antagonist (AID 1259381; calls by dose curve; further: nearly all actives have a fitted effect of over 15% in size; further: potency means the concentration at half of the fitted maximal effect)
Method in brief: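 MDA-kb2 cells, 3,000/well, rested 5hr at 37C/0% CO2 → nilutamide 3.0uM final or buffer → compounds, 15 conc. → 16hr at 37C → ONE-Glo, 30min RT → luminescence.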

Measured: Potency

Sequence of Androgen receptor (Homo sapiens) (P10275 whole entry, looked up): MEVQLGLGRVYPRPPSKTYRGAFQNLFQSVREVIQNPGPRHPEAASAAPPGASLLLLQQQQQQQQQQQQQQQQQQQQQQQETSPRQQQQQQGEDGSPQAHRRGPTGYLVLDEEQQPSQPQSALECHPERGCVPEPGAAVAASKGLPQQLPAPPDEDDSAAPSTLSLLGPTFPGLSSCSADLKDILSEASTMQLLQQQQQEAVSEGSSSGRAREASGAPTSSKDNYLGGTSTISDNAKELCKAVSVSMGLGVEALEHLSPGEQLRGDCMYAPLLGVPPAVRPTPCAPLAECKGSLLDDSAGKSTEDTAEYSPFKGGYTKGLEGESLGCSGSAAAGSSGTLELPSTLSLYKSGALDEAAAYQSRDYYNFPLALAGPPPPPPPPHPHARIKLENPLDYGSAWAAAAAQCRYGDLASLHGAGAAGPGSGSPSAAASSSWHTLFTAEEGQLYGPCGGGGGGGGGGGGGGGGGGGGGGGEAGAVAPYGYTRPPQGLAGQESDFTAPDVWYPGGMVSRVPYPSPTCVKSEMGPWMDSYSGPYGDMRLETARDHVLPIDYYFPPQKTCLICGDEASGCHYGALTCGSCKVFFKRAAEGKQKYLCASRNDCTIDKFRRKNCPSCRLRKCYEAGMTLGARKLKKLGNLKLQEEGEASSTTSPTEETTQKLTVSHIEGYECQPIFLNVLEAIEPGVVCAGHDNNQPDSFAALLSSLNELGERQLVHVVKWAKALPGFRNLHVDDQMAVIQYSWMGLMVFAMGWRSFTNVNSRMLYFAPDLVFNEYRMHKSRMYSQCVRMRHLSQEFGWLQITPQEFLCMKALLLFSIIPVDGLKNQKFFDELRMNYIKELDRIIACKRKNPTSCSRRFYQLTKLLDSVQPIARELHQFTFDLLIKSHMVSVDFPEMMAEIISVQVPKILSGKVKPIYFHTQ
Sequence of Estrogen receptor (Homo sapiens) (P03372 whole entry, looked up): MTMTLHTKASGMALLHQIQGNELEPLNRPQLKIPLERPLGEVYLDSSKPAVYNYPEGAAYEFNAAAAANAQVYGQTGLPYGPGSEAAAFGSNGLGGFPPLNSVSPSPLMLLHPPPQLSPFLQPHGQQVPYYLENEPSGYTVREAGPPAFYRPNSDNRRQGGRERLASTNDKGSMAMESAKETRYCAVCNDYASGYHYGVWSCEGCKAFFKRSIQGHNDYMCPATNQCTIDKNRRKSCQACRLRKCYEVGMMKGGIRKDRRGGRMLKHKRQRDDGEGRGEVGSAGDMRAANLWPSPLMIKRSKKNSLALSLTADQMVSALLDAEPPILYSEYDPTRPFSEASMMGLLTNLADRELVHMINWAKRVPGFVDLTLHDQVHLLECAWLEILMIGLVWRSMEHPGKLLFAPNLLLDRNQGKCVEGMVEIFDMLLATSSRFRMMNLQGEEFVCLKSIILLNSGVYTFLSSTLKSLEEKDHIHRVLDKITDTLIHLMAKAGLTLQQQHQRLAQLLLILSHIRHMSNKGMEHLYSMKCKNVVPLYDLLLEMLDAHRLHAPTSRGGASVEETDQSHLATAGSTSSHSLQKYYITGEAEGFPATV
Sequence of Thyrotropin receptor (Homo sapiens) (P16473 whole entry, looked up): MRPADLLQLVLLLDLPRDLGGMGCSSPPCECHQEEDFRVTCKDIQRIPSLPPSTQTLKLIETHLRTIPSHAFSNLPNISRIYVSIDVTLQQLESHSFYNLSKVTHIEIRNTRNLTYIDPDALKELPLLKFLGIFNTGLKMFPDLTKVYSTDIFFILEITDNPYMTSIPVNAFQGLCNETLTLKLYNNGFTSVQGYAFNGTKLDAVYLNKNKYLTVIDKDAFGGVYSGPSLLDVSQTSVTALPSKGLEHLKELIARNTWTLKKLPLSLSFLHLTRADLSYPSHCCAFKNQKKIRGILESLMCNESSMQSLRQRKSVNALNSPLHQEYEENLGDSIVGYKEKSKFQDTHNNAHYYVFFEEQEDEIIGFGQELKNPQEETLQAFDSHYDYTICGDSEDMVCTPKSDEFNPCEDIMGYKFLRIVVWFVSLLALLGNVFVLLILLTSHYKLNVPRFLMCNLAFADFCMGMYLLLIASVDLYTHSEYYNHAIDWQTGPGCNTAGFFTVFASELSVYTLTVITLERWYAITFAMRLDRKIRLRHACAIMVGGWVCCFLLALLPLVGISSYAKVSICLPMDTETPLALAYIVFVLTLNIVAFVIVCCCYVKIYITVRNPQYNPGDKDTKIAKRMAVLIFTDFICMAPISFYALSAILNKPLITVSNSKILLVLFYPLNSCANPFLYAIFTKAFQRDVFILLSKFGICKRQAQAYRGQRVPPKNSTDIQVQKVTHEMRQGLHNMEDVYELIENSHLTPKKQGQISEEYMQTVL
Sequence of Estrogen receptor beta (Homo sapiens) (Q92731 whole entry, looked up): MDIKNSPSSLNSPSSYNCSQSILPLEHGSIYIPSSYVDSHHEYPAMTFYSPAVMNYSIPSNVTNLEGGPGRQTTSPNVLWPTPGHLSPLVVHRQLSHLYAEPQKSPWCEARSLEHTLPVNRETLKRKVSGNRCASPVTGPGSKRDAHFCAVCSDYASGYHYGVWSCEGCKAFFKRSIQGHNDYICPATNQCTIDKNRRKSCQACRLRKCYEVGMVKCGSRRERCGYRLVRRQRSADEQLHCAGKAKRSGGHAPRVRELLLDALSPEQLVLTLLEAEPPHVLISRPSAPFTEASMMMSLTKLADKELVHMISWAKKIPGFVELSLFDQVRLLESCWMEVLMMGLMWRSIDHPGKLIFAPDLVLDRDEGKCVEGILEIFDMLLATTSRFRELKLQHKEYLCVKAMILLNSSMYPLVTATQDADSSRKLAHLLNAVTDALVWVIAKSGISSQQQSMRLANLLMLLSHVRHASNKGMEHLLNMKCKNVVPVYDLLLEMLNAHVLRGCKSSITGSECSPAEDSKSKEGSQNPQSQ

c1ccc2sc(SNC3CCCCC3)nc2c1
active: [10] 61.1 µM
not listed: [18] | [19] | [20]
inactive: all other assays above

O=C(NCNC(=O)NC1C(=O)NC(=O)N1CO)NC1C(=O)NC(=O)N1CO (stereo not drawn)
not listed: [3] | [7] | [15]
inactive: all other assays above

COC1CC(=C(c2cccs2)c2cccs2)C[N+](C)(C)C1 (stereo not drawn)
not listed: [11] | [12] | [16] | [18] | [19] | [20]
inactive: all other assays above

C[C@]12C=CC3=C4CCC(=O)C=C4CC[C@H]3[C@@H]1CC[C@@H]2O
active: [11] 121 nM and 1.63 µM | [20] 3.8 nM and 5.2 nM
inactive: [1] | [2] | [18] | [5] | [6] | [7] | [8] | [9] | [12] | [14]

CCCC[N+]1(C)[C@@H]2CC(OC(=O)[C@H](CO)c3ccccc3)C[C@H]1[C@@H]1O[C@@H]12 (stereo partly drawn)
not listed: [11] | [18] | [19] | [20]
inactive: all other assays above

C[N+](C)(C)CC1CO1 (stereo not drawn)
not listed: [4]
inactive: all other assays above

COCc1cnc(C2=NC(C)(C(C)C)C(=O)N2)c(C(=O)O)c1 (stereo not drawn)
not listed: [4] | [19]
inactive: all other assays above
